According to PubChem BioAssay AID489025 (Southern Research Specialized Biocontainment Screening …, 2010):
Screen size: about 2,300 compounds; about 790 (34%) were called active. How the calls were made is not given here. The list shows a part of the results. Results with a measured potency or affinity are listed apart.

experiment: THP-1 cell cytotoxicity, dose response, cytotoxicity control for non-replicating M. tuberculosis project (AID 489025); conditions: THP-1 cell viability; series mostly up to 40 µM

Row | Compound | outcome
1 | Nc1ccc2c(c1)oc1ccccc12 | inactive
2 | COc1ccc(N2CCN(CC(=O)NC(=O)NC(C)(C)C)CC2)cc1 | inactive
3 | Cc1cc(C)n(C(=O)c2ccc([N+](=O)[O-])cc2[N+](=O)[O-])n1 | inactive
4 | O=C(c1ccc([N+](=O)[O-])cc1[N+](=O)[O-])N1CCc2ccccc21 | inactive
5 | CCC1(O)CC(c2ccccc2)=NN1C(=O)c1ccccc1F (stereo not drawn) | inactive
6 | CCOC(=O)C(C)(C)n1nnc(-c2ccc([N+](=O)[O-])cc2)n1 | inactive
7 | CCOC(=O)C1CCN(C(=O)COc2cc(C)c(Br)c(C)c2)CC1 | inactive
8 | O=C(COc1ccccc1)Nc1ccc(Cl)cn1 | inactive
9 | FC(F)c1nnc2ccc(Cl)nn12 | inactive
10 | O=Cc1coc2ccc3ccccc3c2c1=O | inactive
11 | COC(=O)COc1cccc(NC(=O)c2cccc(C)c2)c1 | inactive
12 | COc1ccc(-c2noc(CCC(=O)Nc3cccc(C)c3)n2)cc1 | inactive
13 | CCOC(=O)COc1ccc(C(=O)c2ccccc2)c(O)c1 | inactive
14 | CC(C)c1cc(C(=O)N/N=C/C=C/c2ccccc2)n[nH]1 | inactive
15 | COc1ccc(S(=O)(=O)NCc2ccc3c(c2)cc(C)n3C)cc1 | inactive
16 | Cc1nnc(N/N=C/c2cccc(OCc3ccc(Cl)c(Cl)c3)c2)n1N | inactive
17 | O=C(OCc1nc2ccccc2s1)c1ccc(Br)o1 | inactive

Row | Compound | outcome
18 | CCOC(=O)CCCNC(=O)COC(=O)c1cc(Br)c(Br)s1 | inactive
19 | O=C(N/N=C/C(Br)=C/c1ccccc1)c1cnccn1 | inactive
20 | CCOc1ccc(-c2ccc(C=O)o2)c([N+](=O)[O-])c1 | inactive
21 | C/C(CC(=O)Nc1ccc(N(C)C)cc1)=N\NC(=O)c1ccncc1 | inactive
22 | Cc1cc(Cl)ccc1OC(C)C(=O)Nc1ccc([N+](=O)[O-])cn1 (stereo not drawn) | inactive
23 | Cc1ccc(C)c(NC(=O)c2cc([N+](=O)[O-])cc([N+](=O)[O-])c2)c1 | inactive
24 | O=C1CC(=O)CC(c2ccccc2)C1 | inactive
25 | O=C1CC(N2CCC(c3nc4ccccc4o3)CC2)C(=O)N1 (stereo not drawn) | inactive
26 | COc1cccc(OCC(=O)NNC(=O)c2cccs2)c1 | inactive
27 | O=C(c1cccs1)N1CCN(c2ccc(Cl)cc2)CC1 | inactive
28 | O=[N+]([O-])c1ccc(CN2CCN(c3ccc(F)cc3)CC2)o1 | inactive
29 | O=[N+]([O-])c1ccc(CN2CCN(c3ccccc3)CC2)o1 | inactive
30 | O=C(NNC(=O)c1cccs1)c1ccc(Br)o1 | inactive
31 | O=[N+]([O-])c1ccc(N2CCN(Cc3ccc([N+](=O)[O-])o3)CC2)cc1 | inactive
32 | CCOC(=O)NC(=O)COC(=O)CCCSc1nc2ccccc2s1 | inactive
33 | O=C(Cc1ccc(F)cc1)Nc1ccc(Cl)cn1 | inactive
